Screens (PubChem BioAssay)
ROMK primary = human ROMK K+ channel modulation, primary screen | Tet-inducible ROMK, thallium flux fluorescence; actives lie on both sides | B-score at 10 µM | P48048 | 2% of 130,000 active;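 active = signal ratio slope over the read window, or its plate-corrected B-score, at least 3 SD from the plate mean, either direction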;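 also: B-score of the F/F0 ratio slope over 7 to 12 s after thallium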
Target sequence (P48048 whole entry, looked up): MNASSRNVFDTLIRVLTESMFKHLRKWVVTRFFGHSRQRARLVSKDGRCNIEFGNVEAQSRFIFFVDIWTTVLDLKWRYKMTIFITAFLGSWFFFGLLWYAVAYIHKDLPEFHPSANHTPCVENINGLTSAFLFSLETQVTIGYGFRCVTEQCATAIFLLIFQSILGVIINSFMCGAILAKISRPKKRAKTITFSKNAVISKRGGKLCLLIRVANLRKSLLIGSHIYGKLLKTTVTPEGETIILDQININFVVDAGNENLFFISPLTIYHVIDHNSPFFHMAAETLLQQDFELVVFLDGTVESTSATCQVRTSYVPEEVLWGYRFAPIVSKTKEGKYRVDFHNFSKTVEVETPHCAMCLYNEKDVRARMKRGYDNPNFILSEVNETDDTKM
WT yeast gro inh = growth inhibition of WT yeast, mitochondrial fusion screen; mitochondrial fusion phenotypic screen, WT strain; inhibition, % at 10 µM; 2.1% of 190,000 active; AID 1362; in the data active = inhibition above about 58%; tested in S. cerevisiae
L major viab = reduces viability of Leishmania major promastigotes. resazurin fluorescence viability. 9% of 200,000 active. inhibition, % at 10 µM; in the data active = inhibition above about 50%;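 also: promastigotes grown with compound for 44 hours at 28 °C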
m-calpain inh = calpain II (pig) inhibition; AID 1236; inhibition, % at 16 µM; purified calpain II, fluorogenic peptide substrate, 30 min; 0.37% of 220,000 active;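 active = inhibition above about 50%, limit read from the data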
Cl transport mod = modulates chloride dependent transport by human KCC2; B-score of Tl+ flux slope (higher = more flux/activation; lower = inhibition) at 10 µM; 2.2% of 190,000 active; KCC2 cells, thallium flux FluoZin-2 fluorescence; Q9H2X9;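 active = thallium flux slope and its plate-corrected score both differing from the plate sample mean at a set confidence after two filtering rounds, in either direction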;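 also: slope of fluorescence scaled to starting intensity during 10 to 20 s after thallium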
KCC2 sec1 = KCC2 (human) modulation, secondary assay | shares compounds with Cl transport mod | HEK293-KCC2, thallium flux, FluoZin2 fluorescence; active compounds read high | normalised thallium flux (F/F0 slope) at 10 µM | 15% of 3,700 active | AID 1713;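 active = thallium flux slope above the same plate's solvent-only control mean plus 3 SD; inconclusive = the two replicate wells disagree; inactive = no significant difference from solvent-only control wells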
KCC2 bumet counter = thallium flux despite bumetanide block in KCC2 cells, secondary assay 3. shares compounds with Cl transport mod. AID 1714. normalized thallium flux at 10 µM. 49% of 3,700 active. HEK293-KCC2 + bumetanide/ouabain, thallium flux FluoZin2; active compounds read high;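 active = thallium entry rate above the same plate's blocked-transporter control wells by more than 3 SD; inconclusive = the two repeat wells disagree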;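 also: raw slope of fluorescence over initial fluorescence between 10 and 20 s after thallium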
KCC2 sec2 = KCC2 (human) modulation, second secondary assay. shares compounds with Cl transport mod. HEK293-KCC2, thallium flux FluoZin2 fluorescence; actives lie on both sides; F/F0 rise rate, 10–20 s post-thallium. 23% of 3,700 active. AID 1715. normalized thallium flux at 10 µM;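 active = thallium flux slope more than 3 SD above or below the plate's solvent-only control mean, mostly below; inconclusive = the two repeat wells disagreed; inactive = no significant shift from solvent-only controls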;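 also: raw slope with 0.1% DMSO as baseline and bumetanide as block control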
HEK293 Tl flux = parental HEK flux effect, counter-screen. shares compounds with Cl transport mod. HEK293 parental cells, thallium flux FluoZin2, ouabain; baseline-ratio fluorescence slope, 10–20 s after thallium. thallium flux rate (normalised fluorescence) at 10 µM. 46% of 3,700 active;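 active = thallium flux rate significantly above the same plate's solvent-only control wells, beyond their mean plus 3 SD; inconclusive = the two replicate wells gave conflicting results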
KCC2 retest ouab = KCC2 (human) modulation, ouabain retest; shares compounds with Cl transport mod; HEK293-KCC2, thallium flux FluoZin2 fluorescence; bidirectional: low = inhibitor, high = activator; 48% of 3,700 active; raw Tl+ flux slope (below DMSO = inhibition, above = activation) at 10 µM;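 active = thallium flux slope beyond 3 SD from same-plate DMSO control mean in most replicates, usually higher, sometimes lower; inconclusive = repeat tests gave conflicting results; inactive = no significant difference from controls in most replicates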;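 also: slope of initial-normalized fluorescence between seconds 10 and 20 after thallium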
HEK293 Tl flux2 = acts in parental HEK cells, second KCC2 counter-screen; shares compounds with Cl transport mod; HEK293 parental, thallium flux FluoZin-2 fluorescence slope; thallium flux slope at 10 µM; 33% of 3,700 active; AID 1718;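 active = thallium flux slope above the same plate's solvent-control mean plus 3 SD in both duplicate wells; inconclusive = duplicate wells that disagreed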;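 also: run without ouabain in cells lacking the KCC2 cotransporter; slope of fluorescence scaled to its starting value between 10 and 20 s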
Numbers without * were called inactive. Only some compounds are listed: those with a hit (about 12% of all), similar ones and a draw of the others.

COc1ccc(C2c3c(-c4ccccc4)n[nH]c3C(=O)N2c2ccc(C(=O)O)cc2)cc1 (configuration not stated) was read as ROMK primary 0.31, m-calpain inh 16 and Cl transport mod 2.2.
Screening COc1ccc(C)cc1NC(=O)CN(c1ccccc1F)S(C)(=O)=O returned ROMK primary 0.5, WT yeast gro inh 7, L major viab 1, m-calpain inh -14, KCC2 sec1 0.0081, KCC2 bumet counter 0.0058, KCC2 sec2 0.03, HEK293 Tl flux 0.007, KCC2 retest ouab 0.02 and HEK293 Tl flux2 0.009.
`Cc1ccc(S(=O)(=O)c2ccccc2)cc1S` gave ROMK primary -0.028, WT yeast gro inh 47, L major viab 1, m-calpain inh -8 and Cl transport mod 0.098.
CCOC(=O)N1CCN(C(=O)c2ccccc2NC(=O)COc2ccccc2C)CC1 was read as WT yeast gro inh 6, L major viab -8, m-calpain inh 0, Cl transport mod -3.3*, KCC2 sec1 0.0071, KCC2 bumet counter 0.0049, KCC2 sec2 0.025*, HEK293 Tl flux 0.0082, KCC2 retest ouab 0.018 and HEK293 Tl flux2 0.01.
Cc1cccc(C)c1NC(=O)C1(N2C(=O)CC2c2ccccc2)CCCCC1 (configuration not stated) was read as ROMK primary -0.082, WT yeast gro inh 4, L major viab 4, m-calpain inh 17 and Cl transport mod -1.1.
Cc1ccc(SC[C@H](CC(C)C)N2CCN(CCc3ccccc3)CCC2=O)cc1 was read as m-calpain inh 30, Cl transport mod -4.4*, KCC2 sec1 0.0079, KCC2 bumet counter 0.0053, KCC2 sec2 0.032, HEK293 Tl flux 0.0071, KCC2 retest ouab 0.017* and HEK293 Tl flux2 0.0097.
Screening CCOC(=O)N1CCN(C(=O)c2ccc3c(=O)n(-c4ccc(OC)cc4)c(=S)[nH]c3c2)CC1 returned WT yeast gro inh 18, L major viab -3, m-calpain inh 3, Cl transport mod -3.6*, KCC2 sec1 0.015, KCC2 bumet counter 0.0038, KCC2 sec2 0.032, HEK293 Tl flux inconclusive, KCC2 retest ouab 0.017 and HEK293 Tl flux2 0.011.
Cc1cc(=O)oc2cc(OCC(=O)Nc3ccc(S(=O)(=O)N(C)C)cc3)ccc12 was read as m-calpain inh -177.
`Cc1cc(/C=C2\SC(=S)NC2=O)c(C)n1-c1ccccc1` gave m-calpain inh 2, Cl transport mod 24*, KCC2 sec1 0.011, KCC2 bumet counter 0.047*, KCC2 sec2 0.036, HEK293 Tl flux 0.029*, KCC2 retest ouab inconclusive and HEK293 Tl flux2 0.013*.
O=C(CNC(=O)/C(=C/c1ccccc1)NC(=O)c1ccc(Br)cc1)OCc1ccccc1 was read as WT yeast gro inh 9, L major viab -2, m-calpain inh 7, Cl transport mod -6.9*, KCC2 sec1 0.0078, KCC2 bumet counter 0.0057, KCC2 sec2 0.022*, HEK293 Tl flux 0.0064, KCC2 retest ouab 0.011* and HEK293 Tl flux2 0.009.
`CCOC(=O)c1sc(C(=O)OCC)c(OCCO)c1OCCO` gave ROMK primary 0.075, WT yeast gro inh -14, L major viab -10, m-calpain inh -20 and Cl transport mod 0.074.
`C/C(=N\NC(=S)NC(C)C)c1ccccc1` gave m-calpain inh 12, Cl transport mod 5.8*, KCC2 sec1 inconclusive, KCC2 bumet counter 0.02*, KCC2 sec2 0.028, HEK293 Tl flux 0.0095*, KCC2 retest ouab 0.046* and HEK293 Tl flux2 inconclusive.
For CC1Cc2cc(/C=C3/SC(=S)NC3=O)ccc2O1 (configuration not stated) the results were ROMK primary 0.45, m-calpain inh 14, Cl transport mod 81*, KCC2 sec1 inconclusive, KCC2 bumet counter 0.12*, KCC2 sec2 0.05*, HEK293 Tl flux 0.065*, KCC2 retest ouab 0.087* and HEK293 Tl flux2 0.051*.
For Cc1ccc(CN(c2ccc(C(=O)Nc3ccc4c(c3)OCO4)cc2)S(C)(=O)=O)cc1 the results were ROMK primary -0.31, WT yeast gro inh -1, L major viab -8, m-calpain inh -43, Cl transport mod 4.7*, KCC2 sec1 0.0076, KCC2 bumet counter inconclusive, KCC2 sec2 0.028, HEK293 Tl flux 0.008, KCC2 retest ouab 0.019 and HEK293 Tl flux2 0.012.
For Cc1cccc(C)c1NC(=S)N=Nc1c(O)n(C)c2ccc(S(=O)(=O)N3CCOCC3)cc12 the results were ROMK primary -1.6, WT yeast gro inh -5, L major viab -1, m-calpain inh -59, Cl transport mod 4.4*, KCC2 sec1 0.01, KCC2 bumet counter 0.027*, KCC2 sec2 0.035, HEK293 Tl flux 0.012*, KCC2 retest ouab 0.028 and HEK293 Tl flux2 0.012*.
Cc1ccccc1NC(=S)N=Nc1c(O)n(C)c2ccc(S(=O)(=O)N3CCOCC3)cc12 was read as ROMK primary 0.022, WT yeast gro inh 57, L major viab -4, m-calpain inh -7, Cl transport mod 15*, KCC2 sec1 0.011, KCC2 bumet counter 0.07*, KCC2 sec2 0.035, HEK293 Tl flux 0.023*, KCC2 retest ouab inconclusive and HEK293 Tl flux2 inconclusive.
`CCOC(=O)c1cccc(C(=O)Nc2nc3ccc(OC)cc3s2)n1` gave ROMK primary -0.33, WT yeast gro inh 4, L major viab 12, m-calpain inh -116, Cl transport mod 91*, KCC2 sec1 0.027*, KCC2 bumet counter 0.079*, KCC2 sec2 inconclusive, HEK293 Tl flux 0.041*, KCC2 retest ouab 0.041* and HEK293 Tl flux2 0.039*.
For Cc1nc(C(=O)NNC(=O)c2ccccc2)c(C(F)(F)F)o1 the results were m-calpain inh -18, Cl transport mod 4.2*, KCC2 sec1 0.0058, KCC2 bumet counter 0.0065*, KCC2 sec2 inconclusive, HEK293 Tl flux 0.0087*, KCC2 retest ouab 0.019 and HEK293 Tl flux2 0.01.
`O=S(=O)(NCc1ccccc1)c1ccc(Cl)c(S(=O)(=O)NCc2ccccc2)c1` gave ROMK primary -0.92, WT yeast gro inh -2, L major viab 14, m-calpain inh -1, KCC2 sec1 0.0076, KCC2 bumet counter 0.0063, KCC2 sec2 inconclusive, HEK293 Tl flux 0.0061, KCC2 retest ouab 0.013* and HEK293 Tl flux2 0.0097.
